Screening data from PubChem.
KCNQ2 enhance – potentiators of rat KCNQ2 potassium channel. AID 2239. CHO-K1 KCNQ2, FluxOR thallium flux fluorescence; active compounds read high. O88943. B-score at 10 µM. 310,000 tested, 0.54% active;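 active = fluorescence ratio B-score at least 3 SD of library B-scores, with initial fluorescence B-score within 3 of them, cut at about 5.3 in these data; same plate scores as AID 2156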;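 also: B-score of peak minus minimum over baseline fluorescence ratio after K+ and Tl+ stimulus; positive B-score means potentiation of KCNQ2 with more thallium influx and brighter signal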
KCNQ2 inh – inhibitors of rat KCNQ2 potassium channel; B-score at 10 µM; CHO-K1 KCNQ2, FluxOR thallium flux, 20 min; active compounds read low; 310,000 tested, 1.1% active;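 active = fluorescence ratio B-score at most minus 3 library SDs, with starting brightness B-score within 2 library SDs, cut at about -5.5 in these data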
* hit, by the source's call; i = inactive; · = not tested or not shown. A selection: hits, their analogues and other compounds. The true share with any hit is near 1.6%.

SMILES | KCNQ2 enhance | KCNQ2 inh
Cc1cccc(C)c1OCC(=O)NCc1ccccc1 | -6.38 | -6.38*
COc1ccc(Cl)cc1NC(=O)NCC1CCN(Cc2cc(C)ccc2C)CC1 | · | i
O=C1c2cccc3c([N+](=O)[O-])ccc(c23)C(=O)N1c1ccccn1 | · | i
O=C(NC1CCCCCC1)c1ccc(Cl)c(S(=O)(=O)N2CCOCC2)c1 | 1.3 | i
OC(CNCCc1ccc(C(F)(F)F)cc1)COc1cccc2ccccc12 (configuration not stated) | -7.1 | -7.1*
S=c1[nH]c2ccc(Cl)cc2s1 | 20.9* | i
CN(C)CCCn1c(SCC(=O)N2c3ccccc3Sc3ccccc32)nc2ccccc2c1=O | -6.43 | -6.43*
O=C1/C(=C2\C(=O)N(Cc3ccc(F)cc3)c3ccccc32)SC(=S)N1CCS(=O)(=O)O | · | i
CN(CCc1ccccn1)C(=O)CCC1CCCN(C(=O)c2cccc(N(C)C)c2)C1 (configuration not stated) | 1 | i
Cc1sc2nc(CSc3ccccc3)nc(N3CCOCC3)c2c1C | -5.89 | -5.89*
Cc1cccc(Nc2nnc(SCC(=O)NC3CCCc4ccccc43)s2)c1C (configuration not stated) | -5.92 | -5.92*
CC(C)S(=O)(=O)C1=NSC2=NC(=O)/C(=C\c3ccc(-c4ccccc4)o3)C(=N)N21 | -5.94 | -5.94*
CC(NC(=O)Cc1ccccc1)c1ccc(F)cc1 (configuration not stated) | 1 | i
CCOc1ccc2nc(N3CCCCCC3)sc2c1 | 1.02 | i
CC1(C)Cc2c(cnn2-c2ccccc2)C(NC(=O)CCN2CCCCO2)C1 (configuration not stated) | · | i
CCOc1ccc(/C=C2\C(=O)c3ccccc3OC2c2ccccc2)cc1 (configuration not stated) | -6.2 | -6.2*
O=C(COC(=O)c1oc2ccccc2c1CSc1ccc(Cl)cc1)NC1CCCC1 | -6.43 | -6.43*
COc1ccc([N+](=O)[O-])cc1NC(=O)C(C)OC(=O)C1CCC1 (configuration not stated) | 0.68 | i
Nc1nc(C2CCOCC2)cs1 | · | i
CCCCCn1c2c(c(=N)c3ccccc31)CCC2 | 0.75 | i
Cc1cccc(-c2nc(CS(=O)CC(=O)N3CCc4ccccc4C3)c(C)o2)c1 (configuration not stated) | -7.77 | -7.77*
Cc1cc(C(=O)NCC(=O)OC(C(=O)Nc2cc(C(F)(F)F)ccc2Cl)c2ccccc2)ccc1[N+](=O)[O-] (configuration not stated) | -5.79 | -5.79*
Cc1oc2ccc(NS(=O)(=O)c3ccc(C(C)(C)C)cc3)cc2c1C(=O)Nc1ccccc1 | -6 | -6*
Cc1cc(NS(=O)(=O)c2ccc(Nc3nc(-c4sc(NC(=O)c5ccccc5)nc4C)cs3)cc2)no1 | -13.2 | -13.2*
CC(=O)NCC(=O)OCC(=O)N1c2ccccc2Sc2ccccc21 | 0.98 | i
SMILES | KCNQ2 enhance | KCNQ2 inh
Clc1cccc(-c2nnc(SC/C=C/c3ccccc3)n2Cc2ccco2)c1 | -8.28 | -8.28*
Cc1ccccc1N1CCN(C2CCCN(C(=O)c3ccnn3C)C2)CC1 (configuration not stated) | · | i
COc1ccccc1/C=C(/CC(=O)NCc1ccccc1)c1nc2ccccc2s1 | · | i
S=C1NCN(Cc2cccnc2)CN1c1cccc2ccccc12 | · | i
COc1ccc(O[C@H]2C=C[C@@H](c3ccccc3)O[C@@H]2CO/N=C(\C)CCN2CCc3nc(-c4ccccc4)c(-c4ccccc4)cc3C2)cc1 | 7.48* | i
C(=N\Nc1cc(N2CCCCC2)ncn1)/c1ccco1 | 1 | i
CCOc1cc2c3c(c1)C(C)=CC(C)(C)N3C(=O)C2=O | 1.9 | i
Cc1ccc(N(CCCCN2C(=O)c3ccccc3C2=O)C(=O)c2ccc(Cl)s2)cc1 | · | i
CCN1CCN(S(=O)(=O)c2ccc(-c3cc(C)no3)s2)CC1 | 0.1 | i
O=S(=O)(O)c1nc2ccccc2[nH]1 | · | i
CC(C)N1C(=O)CCC1C(=O)NCc1ccc(F)cc1Cl (configuration not stated) | · | i
FC(F)(F)c1nnc(Nc2ccc(Cl)cc2)s1 | 3.15 | i
Cc1ccc2c(c1)C(c1ccccc1)N(C(=O)c1c(F)cccc1Cl)CC(=O)N2 (configuration not stated) | · | i
Cc1nnc(SCC(=O)NC2CCCCCC2)n1C(C)C | 0.79 | i
CC(C)CCNCC(O)CON=C1c2ccccc2-c2ccccc21 (configuration not stated) | · | i
Cc1cccc(CSc2nnc(-c3cccs3)n2Cc2ccco2)c1 | -6.06 | -6.06*
O=C(O)CCC(=O)NCCc1cccc(Cl)c1 | · | i
CC(C)CCOP(=O)(c1ccc(N(C)C)cc1)C(O)c1c(Cl)cccc1Cl (configuration not stated) | -5.61 | -5.61*
COc1ccc(N2CCN(C(=O)c3oc4ccccc4c3NC(=O)Cc3cccc(OC)c3)CC2)cc1 | -5.78 | -5.78*
COc1cc(/C=C(\NC(=O)c2ccccc2)C(=O)N2CC3CC(C2)c2cccc(=O)n2C3)cc(OC)c1OC (configuration not stated) | · | i
O=C(NCCO)C1COc2ccccc2O1 (configuration not stated) | 0.89 | i
O=C(NC1=C(NC2CCS(=O)(=O)C2)C(=O)c2ccccc2C1=O)c1ccccc1 (configuration not stated) | 6.23* | i
Cc1ccc(C)c(NC(=S)N2CCC(NC(=O)c3ccccc3)CC2)c1 | · | i
Cc1ccc(NC(=O)CSc2nnc(N)s2)cc1S(=O)(=O)N1CCOCC1 | 0.01 | i
Cc1cc(OCC(=O)Nc2ccncc2)ccc1[N+](=O)[O-] | 3.21 | i
SMILES | KCNQ2 enhance | KCNQ2 inh
O=C(Cc1ccccc1)Nc1nc(-c2cccc([N+](=O)[O-])c2)cs1 | 1.4 | i
COc1ccccc1N1CCN(C(=O)c2cc3cc(C)ccc3[nH]2)CC1 | 1.67 | i
O=C(NCc1ccc2c(c1)OCO2)c1nc(S(=O)(=O)Cc2ccccc2F)ncc1Cl | · | i
CCC[C@@H](CN[C@@H](CNC)C(C)C)NCCCCc1ccccc1 | · | i
Cc1cccc(N=Nc2ccc(O)c3ncccc23)c1 | 6.93* | i
O=C(O)c1cc(-c2ccc(Br)s2)nc2ccccc12 | · | i
CCN(CC)CCN1C(=O)/C(=C\c2ccc(Cl)c([N+](=O)[O-])c2)SC1=Nc1ccc(OC)cc1 | · | i
CCC[C@@H](CNC)NC[C@H](Cc1ccccc1)NCCCCc1ccccc1 | -6 | -6*
Cc1ccc2c(c1)-c1ncc(C(=O)c3cc(Br)ccc3O)cc1CO2 | -7.43 | -7.43*
COCC(C)NCc1cccc2ccccc12 (configuration not stated) | 2.46 | i
CCCCOCCCN1CC(=O)N2[C@@H](Cc3c([nH]c4ccccc34)C2(C)C)C1=O | 0.48 | i
O=C(Nc1cccc(N=Cc2cc(Cl)cc(Br)c2O)c1)c1ccco1 | 10.1* | i
CCSc1nc(C2CC2)cc(-c2cccs2)c1C#N | · | i
COc1ccc(C(=O)N/C(=C/c2ccc(Cl)cc2)C(=O)Nc2ccc(C(=O)O)cc2)cc1 | · | i
COc1ccc(NC(=O)C(=O)N/N=C(\C)CC(=O)Nc2cc(C)ccn2)c(OC)c1 | 1.03 | i
Cc1ccc(CC2C(=O)N(c3nc(C)cc(C)n3)C(=O)C2C)cc1 (configuration not stated) | · | i
COc1ccccc1NC(=O)C1CCN(C(=O)NCc2ccccc2)CC1 | · | i
